In PubChem BioAssay (NCATS):
Values joined by “and” are separate entries in the source; they are usually repeats but may differ in a detail not shown here. Equal entries are not always repeated. Inconclusive results are not listed. Entries that show only a call come without a potency. The source holds several records for some structures; these can differ, active in one and inactive in another. Active and inactive are the calls of the source. Unless noted, calls come from the whole dose curve; as a rule, active = well fitted curve in the direction sought with a large enough effect; inconclusive = small, poorly fitted or top-dose-only effect, or another doubt; inactive = no such curve, though single readings can be large; an effect the other way counts as inactive or inconclusive.

What was measured:
[1] = target: Cytochrome P450 3A4 (Homo sapiens) (UniProt P08684); assay: qHTS Assay for Activators of Cytochrome P450 3A4 (AID 885); note: nearly all actives have a fitted effect of over 65% in size
Procedure, shortened: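 Steps: enzyme/substrate mix dispensed; compound added, 10 min RT; NADPH regeneration solution added, 60 min RT; luciferin detection buffer stops reaction; 20 min later luminescence measured.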

[2] = Confirmation and Secondary Assay for Modulators of Hemoglobin Beta Chain Splicing at IVS2 654 locus (AID 910);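 note: HeLa cells stably carrying EGFP split by mutant beta-globin IVS2-654 intron; per-well total GFP intensity by laser scanning cytometry after 2-day treatment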;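 note: potency is the fitted concentration of half-maximal effect; potency of activators that raise GFP signal by restoring correct splicing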
Procedure, shortened: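 Readout: per-well total peak green fluorescence (488 nm ex, 500–520 nm em) from objects 5–250 µm, reflecting correct splicing of an EGFP-654 reporter. Compounds were applied for 2 days at 37 °C to overnight-plated HeLa EGFP-654 cells; controls were DMSO and 500 nM IVS2-654 PNA.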

[3] = Confirmation and Secondary Assay for Modulators of Hemoglobin Beta Chain Splicing at IVS2 705 locus (AID 930);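 note: GFP fluorescence per well restored by corrected splicing of the IVS2-705 intron in EGFP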; note: potency is the fitted concentration of half-maximal effect;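 for activation: HeLa cells stably expressing the EGFP-705 splicing reporter; series mostly up to about 46 µM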
Procedure, shortened: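 HeLa IVS2-705 EGFP reporter cells, 500/well, compound 2 d at 37C; correct splicing yields fluorescent EGFP. Control: 500 nM antisense PNA. Read-out: total peak GFP intensity.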

[4] = target: Cytochrome P450 3A4 (Homo sapiens) (UniProt P08684); assay: qHTS Assay for Inhibitors and Substrates of Cytochrome P450 3A4 (AID 884); note: nearly all actives have a fitted effect of over 50% in size; note: potency is the fitted concentration of half-maximal effect
Procedure, shortened: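 20 nM human CYP3A4 with 25 uM Luciferin-PPXE (at KM) in 200 mM KPO4, preincubated 10 min with compound; NADPH regeneration started a 60 min RT reaction. Luciferin detected by luminescence, normalized to 57 uM ketoconazole as full inhibition.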

[5] = target: Cytochrome P450 2D6 (Homo sapiens) (UniProt P10635); assay: qHTS Assay for Inhibitors and Substrates of Cytochrome P450 2D6 (AID 891); note: nearly all actives have a fitted effect of over 60% in size; note: potency is the fitted concentration of half-maximal effect
Procedure, shortened: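 Human CYP2D6 (5 nM) with 30 uM Luciferin-ME EGE (at Km) in 100 mM KPO4, compound preincubated 10 min, then NADPH regeneration system for 60 min at room temperature. Luciferin read by luminescence; normalized to 1.43 uM quinidine.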

[6] = qHTS Assay for Identification of Small Molecule Agonists for Hypoxia Response Element Signaling Pathway (AID 914; active = well fitted activation curve with a large enough effect in the signal ratio, with a control signal flat, not every such curve was filed as active; the % refers to the signal ratio); details: ME-180 (cervical carcinoma) HRE-bla reporter, beta-lactamase ratio, CoCl2, 17 h; stronger effect = higher value
Procedure, shortened: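 HRE-bla ME-180 assay for agonist-like enhancement of an EC50 CoCl2 stimulus: 17 h at 37 degrees Celsius, CCF4 for 2.5 h, ratiometric 460/530 nm signal converted to %Activity and fitted to AC50.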

[7] = target: Cytochrome P450 2C9 (Homo sapiens) (UniProt P11712); assay: qHTS Assay for Inhibitors and Substrates of Cytochrome P450 2C9 (AID 883); note: nearly all actives have a fitted effect of over 60% in size; note: potency is the fitted concentration of half-maximal effect
Procedure, shortened: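 Inhibition of CYP2C9 is scored as loss of luminescence, with 57uM sulphaphenazole defining 100% inhibition. Substrate Luciferin-H is used at 100uM, equal to its KM; enzyme at 10nM in 25mM KPO4, 60 min at 37C with NADPH regeneration.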

[8] = target: Cytochrome P450 2C19 (Homo sapiens) (UniProt P33261); assay: qHTS Assay for Inhibitors and Substrates of Cytochrome P450 2C19 (AID 899); note: nearly all actives have a fitted effect of over 60% in size
Procedure, shortened: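 5nM enzyme + 10uM Luciferin-H EGE (=KM), 50mM KPO4; cpd pin-transferred, 10 min 37C; NADPH regen, 60 min 37C; stopped w/ luciferin detection reagent, 20 min; luminescence. Normalized to 57uM ketoconazole (AC100).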

[9] = target: Muscarinic acetylcholine receptor M1 (Rattus norvegicus) (UniProt P08482); assay: qHTS Assay for Antagonists of Acetylcholine Muscarinic M1 Receptor: Kinetic Measurement of Intracellular Calcium Response (AID 943);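 note: Fluo-4 calcium signal as peak divided by basal fluorescence over 4 min; series mostly up to about 35 µM; nearly all actives have a fitted effect of over 75% in size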
Procedure, shortened: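 CHO cells stably expressing rat M1 were loaded with no-wash Fluo-4 dye for 1 h at 37C, pre-incubated 10 min with compound, then challenged with EC80 carbachol (100 nM final); kinetic calcium read 4 min, peak/basal ratio.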

[10] = target: Muscarinic acetylcholine receptor M1 (Rattus norvegicus) (UniProt P08482); assay: qHTS Assay for Antagonists of Acetylcholine Muscarinic M1 Receptor: Measurement of IP-One Response (AID 944); note: nearly all actives have a fitted effect of over 75% in size
Procedure, shortened: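 CHO cells expressing rat M1 receptor, recovered overnight, were pre-incubated 10 min with compound, then stimulated 30 min with carbachol at EC80 (200 nM) in LiCl-containing buffer, pH 7.4. IP1 accumulation was read by HTRF (620/665 nm).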

[11] = target: Guanine nucleotide-binding protein G(i) subunit alpha-1 (Homo sapiens) (UniProt P63096); assay: qHTS Assay for Inhibitors of RGS12 GoLoco Motif Activity (Green Fluorophore) (AID 879);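 note: negative values mean loss of peptide binding seen as reduced polarization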
Procedure, shortened: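 Fluorescence polarization assay: 50 nM Gαi1 with 10 nM FITC-labeled RGS12 GoLoco peptide in 10 mM Tris pH 7.5, 150 mM NaCl, 0.1 mM GDP, 0.05% NP40, 10 min at room temperature with compound.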

[12] = qHTS Assay for Identification of Small Molecule Agonists for Thrombopoietin (TPO) Signaling Pathway (AID 917)
Procedure, shortened: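 Reporter: GpIIb promoter–luciferase in murine Ba/F3 expressing human TPO receptor. Pre-starved of IL-3 overnight; compounds with 26 pM TPO, 24 hrs, 37 C/5% CO2; luminescence read.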

[13] = qHTS Assay for Identification of Small Molecule Antagonists for NFkB Signaling Pathway (AID 895; active = well fitted inhibition curve with a large enough effect in the signal ratio, with a control signal flat, not every such curve was filed as active; the % refers to the signal ratio)
Procedure, shortened: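 Beta-lactamase reporter read-out (460 and 530 nm emission ratio, 405 nm excitation, 2 hrs substrate loading RT) after 5 hr stimulation with 10 pM TNF alpha in compound-treated NFkB-bla ME-180 cells in low-serum medium.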

Chain of Cytochrome P450 3A4 (Homo sapiens) (P08684 whole entry, looked up): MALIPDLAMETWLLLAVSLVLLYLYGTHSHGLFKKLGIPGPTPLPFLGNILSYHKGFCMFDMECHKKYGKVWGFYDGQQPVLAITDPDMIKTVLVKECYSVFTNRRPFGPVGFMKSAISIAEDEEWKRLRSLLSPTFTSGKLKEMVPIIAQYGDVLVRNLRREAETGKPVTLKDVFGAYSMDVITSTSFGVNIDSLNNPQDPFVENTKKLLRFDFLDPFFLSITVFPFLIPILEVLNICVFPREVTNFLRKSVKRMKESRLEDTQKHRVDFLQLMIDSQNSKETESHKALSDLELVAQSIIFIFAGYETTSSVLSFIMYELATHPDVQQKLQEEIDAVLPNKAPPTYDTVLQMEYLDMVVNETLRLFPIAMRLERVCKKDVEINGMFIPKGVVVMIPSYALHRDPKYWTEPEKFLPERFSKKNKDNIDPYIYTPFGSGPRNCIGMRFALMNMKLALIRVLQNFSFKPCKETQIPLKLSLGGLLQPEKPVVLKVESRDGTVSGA
Chain of Guanine nucleotide-binding protein G(i) subunit alpha-1 (Homo sapiens) (P63096 whole entry, looked up): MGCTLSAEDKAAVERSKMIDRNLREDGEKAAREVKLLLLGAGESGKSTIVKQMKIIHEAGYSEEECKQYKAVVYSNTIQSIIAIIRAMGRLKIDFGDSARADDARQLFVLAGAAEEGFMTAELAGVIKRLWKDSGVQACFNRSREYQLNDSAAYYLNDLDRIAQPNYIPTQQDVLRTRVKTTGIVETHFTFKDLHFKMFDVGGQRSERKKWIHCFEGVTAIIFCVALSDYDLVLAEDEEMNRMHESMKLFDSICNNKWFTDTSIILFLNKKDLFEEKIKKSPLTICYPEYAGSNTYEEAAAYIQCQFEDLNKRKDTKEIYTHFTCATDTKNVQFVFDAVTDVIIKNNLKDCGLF
Chain of Muscarinic acetylcholine receptor M1 (Rattus norvegicus) (P08482 whole entry, looked up): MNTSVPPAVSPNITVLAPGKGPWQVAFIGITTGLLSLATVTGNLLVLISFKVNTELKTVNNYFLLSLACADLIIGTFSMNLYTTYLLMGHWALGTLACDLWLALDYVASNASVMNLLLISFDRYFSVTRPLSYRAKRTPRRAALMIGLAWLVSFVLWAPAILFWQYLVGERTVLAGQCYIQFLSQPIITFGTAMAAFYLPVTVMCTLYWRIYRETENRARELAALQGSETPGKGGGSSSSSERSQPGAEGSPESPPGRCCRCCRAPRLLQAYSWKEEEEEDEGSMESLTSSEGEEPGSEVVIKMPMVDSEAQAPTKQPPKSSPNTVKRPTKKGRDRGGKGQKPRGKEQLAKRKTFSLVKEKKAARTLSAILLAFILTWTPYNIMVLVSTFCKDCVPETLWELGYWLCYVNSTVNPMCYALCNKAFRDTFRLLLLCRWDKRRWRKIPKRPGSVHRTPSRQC
Chain of Cytochrome P450 2D6 (Homo sapiens) (P10635 whole entry, looked up): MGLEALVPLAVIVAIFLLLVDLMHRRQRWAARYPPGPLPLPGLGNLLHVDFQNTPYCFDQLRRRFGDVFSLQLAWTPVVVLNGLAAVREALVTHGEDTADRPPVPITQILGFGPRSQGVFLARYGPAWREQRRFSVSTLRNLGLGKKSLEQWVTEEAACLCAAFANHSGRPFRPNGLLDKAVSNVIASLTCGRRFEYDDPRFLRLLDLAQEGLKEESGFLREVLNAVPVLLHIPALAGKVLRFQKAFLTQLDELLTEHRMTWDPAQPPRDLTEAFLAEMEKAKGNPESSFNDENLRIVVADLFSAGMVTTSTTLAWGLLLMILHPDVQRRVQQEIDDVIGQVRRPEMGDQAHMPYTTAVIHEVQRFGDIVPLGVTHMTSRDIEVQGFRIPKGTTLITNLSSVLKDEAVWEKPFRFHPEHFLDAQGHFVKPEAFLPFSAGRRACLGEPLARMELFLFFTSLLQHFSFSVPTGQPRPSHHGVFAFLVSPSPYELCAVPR
Chain of Cytochrome P450 2C9 (Homo sapiens) (P11712 whole entry, looked up): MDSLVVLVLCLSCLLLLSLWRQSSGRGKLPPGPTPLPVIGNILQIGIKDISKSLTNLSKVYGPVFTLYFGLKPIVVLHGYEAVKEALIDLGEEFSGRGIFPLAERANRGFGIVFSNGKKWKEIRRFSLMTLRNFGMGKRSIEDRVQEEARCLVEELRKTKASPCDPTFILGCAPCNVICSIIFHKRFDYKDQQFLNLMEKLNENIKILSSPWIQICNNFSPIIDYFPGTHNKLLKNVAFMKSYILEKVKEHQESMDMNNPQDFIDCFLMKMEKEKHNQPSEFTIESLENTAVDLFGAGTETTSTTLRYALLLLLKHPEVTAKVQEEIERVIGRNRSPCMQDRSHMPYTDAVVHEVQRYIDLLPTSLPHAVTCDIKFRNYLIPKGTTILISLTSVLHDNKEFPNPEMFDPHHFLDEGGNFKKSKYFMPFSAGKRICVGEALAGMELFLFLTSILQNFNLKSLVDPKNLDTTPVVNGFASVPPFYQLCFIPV
Chain of Cytochrome P450 2C19 (Homo sapiens) (P33261 whole entry, looked up): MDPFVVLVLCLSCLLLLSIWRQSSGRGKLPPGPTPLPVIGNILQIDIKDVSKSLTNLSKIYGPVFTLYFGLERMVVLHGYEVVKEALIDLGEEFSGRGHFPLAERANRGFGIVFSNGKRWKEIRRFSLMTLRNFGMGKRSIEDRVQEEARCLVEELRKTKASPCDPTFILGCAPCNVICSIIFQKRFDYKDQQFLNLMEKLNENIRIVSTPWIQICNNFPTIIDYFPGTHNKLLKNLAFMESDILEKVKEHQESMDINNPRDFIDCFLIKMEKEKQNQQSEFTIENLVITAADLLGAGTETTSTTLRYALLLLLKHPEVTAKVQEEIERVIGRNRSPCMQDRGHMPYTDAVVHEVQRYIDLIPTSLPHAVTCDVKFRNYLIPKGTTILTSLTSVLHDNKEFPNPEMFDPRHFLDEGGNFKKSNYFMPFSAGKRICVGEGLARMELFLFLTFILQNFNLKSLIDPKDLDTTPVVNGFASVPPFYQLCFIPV

Q: Which results are given for Cc1cccc(CN2CCN(C(c3ccccc3)c3ccc(Cl)cc3)CC2)c1 (stereo unspecified)?
A: outcome [1]: inactive; Potency [2]: inactive; Potency [3]: inactive

Q: Which results are given for O=C(O)c1cc(=O)c2c(OCC(O)COc3cccc4oc(C(=O)O)cc(=O)c34)cccc2o1?
A: Potency [4]: inactive; Potency [2]: inactive; Potency [3]: inactive

Q: For CN1CCC(=C2c3ccccc3CCc3sccc32)CC1, which Potency [5] is on record?
A: 1.26 µM (active)

Q: What about the Potency [2] of the same molecule?
A: inactive

Q: And the Potency [3]?
A: inactive

Q: With Cc1cc(C2CCCCC2)n(O)c(=O)c1 as the molecule, how does the Potency [4] read?
A: inactive

Q: What about the Potency [2] of the same molecule?
A: inactive

Q: And the Potency [3]?
A: inactive

Q: For COC(=O)C1=C(C)NC(C)=C(C(=O)OC(C)C)C1c1cccc2nonc12 (stereo unspecified), which outcome [1] is on record?
A: inactive

Q: With O=C1c2c(O)cc(O)cc2OC(c2ccc(O)c(O)c2)C1O (stereo unspecified) as the molecule, how does the outcome [1] read?
A: inactive

Q: Which Potency [4] does the source give for CN1C(C(=O)Nc2ccccn2)=C(O)c2sccc2S1(=O)=O here?
A: inactive

Q: And the Potency [2]?
A: inactive

Q: What about the activation [6] of the same molecule?
A: -9.7% (inactive)

Q: And the Potency [3]?
A: inactive

Q: What does the source list for CCOC(=O)C1=C(O)C(=O)N(Cc2ccccc2)C1?
A: Potency [7]: 3.98 µM (active); outcome [1]: inactive

Q: What does the source list for O=C1c2ccccc2-c2n[nH]c3cccc1c23?
A: Potency [7]: inactive; Potency [4]: 3.98 µM (active); outcome [1]: inactive; Potency [5]: inactive and 398 nM (active); Potency [8]: inactive; Potency [9]: inactive; Potency [10]: inactive

Q: For Cc1cc2c(s1)Nc1ccccc1N=C2N1CCN(C)CC1, which Potency [4] is on record?
A: inactive

Q: And the Potency [2]?
A: inactive

Q: And the Potency [3]?
A: inactive

Q: What does the source list for Nc1nc(OCc2ccccc2)c2[nH]cnc2n1?
A: outcome [11]: inactive; Potency [12]: inactive; Potency [9]: inactive; Potency [10]: inactive

Q: With Nc1cc(C(Cl)=C(Cl)Cl)c(S(N)(=O)=O)cc1S(N)(=O)=O as the molecule, how does the Potency [2] read?
A: inactive

Q: What about the Potency [3] of the same molecule?
A: inactive

Q: Which outcome [11] does the source give for CNC[C@H](O)c1ccc(O)c(O)c1 here?
A: inactive

Q: What about the Potency [12] of the same molecule?
A: inactive

Q: Which Potency [4] does the source give for Cc1cc2cc3c(C)cc(=O)oc3c(C)c2o1 here?
A: 3.98 µM (active)

Q: And the outcome [1]?
A: inactive

Q: What about the Potency [2] of the same molecule?
A: inactive

Q: And the Potency [3]?
A: inactive

Q: What does the source list for S=c1nc[nH]c2nc[nH]c12?
A: Potency [4]: inactive; Potency [2]: 3.16 µM (active); Potency [3]: 6.31 µM (active)

Q: Which Potency [4] does the source give for O=C(NC(Cc1cc(=O)[nH]c2ccccc12)C(=O)O)c1ccc(Cl)cc1 (stereo unspecified) here?
A: inactive

Q: And the Potency [2]?
A: inactive

Q: What about the Potency [3] of the same molecule?
A: inactive

Q: With CC1Cc2ccccc2N1NC(=O)c1ccc(Cl)c(S(N)(=O)=O)c1 (stereo unspecified) as the molecule, how does the Potency [4] read?
A: inactive

Q: And the Potency [2]?
A: inactive

Q: What about the Potency [3] of the same molecule?
A: inactive

Q: Which Potency [4] does the source give for Cc1ncc([N+](=O)[O-])n1CC(C)O (stereo unspecified) here?
A: inactive

Q: And the Potency [2]?
A: inactive

Q: And the Potency [3]?
A: inactive

Q: What does the source list for O=c1ccc2ccc(O)c(O)c2o1?
A: outcome [11]: inactive; Potency [13]: inactive; Potency [9]: inactive

Q: Which Potency [4] does the source give for O=c1oc2cc(O)ccc2s1 here?
A: inactive

Q: And the Potency [2]?
A: inactive

Q: What about the Potency [3] of the same molecule?
A: inactive

Q: For O=C(O)c1cn(-c2ccc(F)cc2)c2cc(N3CCNCC3)c(F)cc2c1=O, which Potency [4] is on record?
A: inactive

Q: What about the Potency [2] of the same molecule?
A: inactive

Q: And the Potency [3]?
A: inactive

Q: Which results are given for CC(C)c1ccc2c(c1)c(SC(C)(C)C)c(CC(C)(C)C(=O)O)n2Cc1ccc(Cl)cc1?
A: outcome [11]: inactive; outcome [1]: inactive; Potency [10]: inactive

Q: For C[C@@H](N)C1CCC(C(=O)Nc2ccncc2)CC1 (stereo partly specified), which Potency [4] is on record?
A: 15.8 µM (active)

Q: What about the outcome [1] of the same molecule?
A: inactive

Q: For CCN(CCO)CCCC(C)Nc1ccnc2cc(Cl)ccc12 (stereo unspecified), which Potency [2] is on record?
A: inactive

Q: And the Potency [3]?
A: inactive

Q: With O=C(c1ccccc1)c1ccc2n1CCC2C(=O)O (stereo unspecified) as the molecule, how does the Potency [4] read?
A: inactive

Q: What about the Potency [2] of the same molecule?
A: inactive

Q: And the Potency [3]?
A: inactive

Q: With COc1ccc2cc([C@H](C)C(=O)O)ccc2c1 as the molecule, how does the outcome [11] read?
A: inactive

Q: And the Potency [13]?
A: inactive

Q: And the Potency [12]?
A: inactive
